Activity calls are given as the source filed them. Rule for the calls: active = hit-call score of the fitted dose curve at least 0.9, where 1 is the maximum; inactive = score below 0.9.

The assay can be described thus: STM_H9_CystineISnorm_perc: Stemina devTOX quickPredict H9 human embryonic stem cell (hESC)-based Assay for Cystine (CYSS) Metabolite Biomarker, Normalized (AID 2283713). From the text:
STM_H9_secretome utilizes undifferentiated H9 cells to measure relative changes in two metabolites, ornithine (ORN) and cystine (CYSS) in the secretome, targeting a critical drop in the ORN/CYSS ratio as a biomarker for developmental toxicity.STM_H9_CystineISnorm_perc is one of 10 components calculated in the STM_H9_secretome assay. It measures the integrated area of the endogenous cystine normalized to the spiked-in isotopically labeled standard and to the median value of the 0.1% DMSO neutral control treatment using UPLC-HRMS technology.Data from the assay component STM_H9_CystineISnorm_perc was analyzed at the assay endpoint STM_H9_CystineISnorm_perc in the positive analysis fitting direction relative to DMSO as the negative control and baseline of activity. Using a type of binding reporter, gain or loss-of-signal activity can be used to understand relative metabolite change.
H9 hESCs maintained in a pluripotent state were exposed to test compound for 72h with chemical replenishment with media replacement every 24h. Cell-conditioned media from the final 24-h treatment period was collected for analysis of the targeted biomarker, and cell viability of the corresponding cell layer was assessed. The chemical library was tested in blinded fashion. Each test plate included 1uM Methotrexate (MTX; Selleck Chemicals, Houston, Texas) as a positive reference, 5 nM MTX as a negative reference, 0.1% DMSO as the neutral (vehicle) control, and sample-level media blanks.H9 cell-conditioned media from the final 24-h treatment period was collected for analysis of the targeted biomarker and cell viability was measured from the corresponding cell layer. Cell viability was measured using the CellTiter-Fluor assay (Promega, Madison, Wisconsin) based on proteolytic cleavage of a substrate to fluorescent signal proportional to the number of living cells. The cell viability Relative Fluorescence Unit (RFU) was background corrected and normalized to mean RFU of the neutral control (0.1% DMSO). The collected H9-cell-conditioned media samples were processed for targeted biomarker analysis as described (Palmer et al., 2013). Briefly, spent media samples were deproteinized (40% acetonitrile) and processed for UPLC-HRMS. Data acquisition was performed using 4 separate UPLC-HRMS systems, consisting of an Agilent 1290 Infinity LC system (Agilent Technologies) interfaced with an Agilent high-resolution mass spectrometer (models G6520A, G6520B, G6530A, and G6224A). A Waters Acquity UPLC BEH Amide column (2.1mm x 50mm, 1.7lm particle size; Waters, Milford, Massachusetts) maintained at 40C was applied for separation of metabolites using a 6.5min solvent gradient with 0.1% formic acid in water and 0.1% formic acid in acetonitrile (1.0ml/min flow rate). Data were acquired using MassHunter Acquisition software (version B 04.00, Agilent Technologies). The extracted ion chromatogram (EIC) areas for ORN, CYSS, and their respective spike-in C13-standards were determined using the Agilent MassHunter Quantitative Analysis software, version B.05.00 or newer (Agilent Technologies), and data were normalized as described in Palmer et al. (2017).
In the case of `CC(=O)[O][Hg][c]1ccccc1`, the AC50 was 0.287 µM (active).
On to `ClC1(Cl)C2(Cl)C3(Cl)C4(Cl)C(Cl)(Cl)C5(Cl)C3(Cl)C1(Cl)C5(Cl)C24Cl` (stereo unspecified), for which the result was inactive.
As for `CC12CC1(C)C(=O)N(c1cc(Cl)cc(Cl)c1)C2=O` (stereo unspecified), the AC50 is 50 µM (active).
Turning to `ClCC(Cl)CCl`, the outcome was inactive.
On the same count and under the same terms, with `CC(C)(C)c1cc(O)ccc1O` the entry was “inactive”.
`O=[N+]([O-])c1ccc(O)c([N+](=O)[O-])c1`: the AC50 is 31.1 µM (active).
With `O=C(O)C(Cl)(Cl)Cl`, the result was inactive.
On to `CCN1CCC2(CC1)COc1cc3c(cc12)N(C(=O)c1ccc(-c2ccc(-c4nnc(C)o4)cc2C)cc1)CC3`, for which the AC50 is 3.56 µM (active).
Still for that read-out and setting: to `C=C(C)C(=O)[O][Sn]([CH2]CCC)([CH2]CCC)[CH2]CCC` belongs 0.266 µM (active); to `C[C@@H]1C[C@@H]([C@H](O)CC2CC(=O)NC(=O)C2)C(=O)[C@@H](C)C1`, 0.92 µM (active); to `O=C(Nc1ccc2[nH]ccc2c1)c1cc2cc(F)ccc2n1Cc1cccc(F)c1`, 1.27 µM (active).

For orientation: AC50 means the midpoint of the concentration-response curve, whichever way the signal moves.

The values above are taken from PubChem BioAssay (EPA / NIEHS).
